# High-throughput results from PubChem BioAssay.
# The full list was thinned out, with hits kept by preference.
# TR SRC2 fluor cs: alters Texas Red total fluorescence, flagging assay interference | AID 1479 | 280,000 tested, 0.29% active | TRb/SRC2 Texas Red total fluorescence interference | Potency, µM (series often up to 106 µM), inactives show at the top dose fluorescence change, negative = quenching; active means well fitted curve in either direction with a large enough effect; inconclusive means small, poorly fitted or top-dose-only effect; further: on the % scale 0 is the no-effect control and ±100 the full control effect
#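 Human TRβ ligand-binding domain (0.6 uM) and Texas Red SRC2 peptide (20 nM) in Tris buffer with 1 uM T3 and 5% DMSO were incubated with pinned compound for 5 hr at ambient temperature. Total fluorescence was computed as S + 2P (555/632 nm).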
# TRb SRC2 PPI: inhibitors of human thyroid hormone receptor beta-SRC2 interaction | P10828 | TRbeta-SRC2 peptide binding, fluorescence polarization; receptor liganded with 1 µM T3 | Potency, µM (titrated, usually from 106 µM), without a hit: top-dose activity change, negative = inhibition, most hits filed as inhibitors | 280,000 tested, 0.065% active | AID 1469; active means well fitted inhibition curve with a large enough effect; inconclusive means small, poorly fitted or top-dose-only effect, or effect the other way;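 further: plate controls were bound peptide for no effect and peptide without receptor for full effect; nearly all actives have a fitted effect of over 50% in size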
#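 Fluorescence polarization of 20 nM Texas Red SRC2 peptide (20-aa NR interaction domain) bound to 0.6 uM human TRb ligand-binding domain, with 1 uM T3, after 5 hr at ambient temperature; inhibition seen as decreased polarization.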
# ERG Ets-DNA blk: inhibitors of human ERG Ets domain-DNA interaction; 370,000 tested, 0.028% active; fluorescence polarization, His-ERG Ets domain / labelled DNA; P11308; Potency, µM (highest dose often 76.9 µM), for the others: at the highest dose FP activity, negative = inhibition, hits mostly inhibitors; active means well fitted inhibition curve with a large enough effect in the polarisation, with a control signal flat; inconclusive means small, poorly fitted or top-dose-only effect, or effect the other way, or a change in a side signal; inactive means no such curve, though single readings can be large or run the other way; the % refers to the polarisation;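 further: polarization taken with two DNA probes labelled with fluorescein and Texas red; % of control where 0% means no effect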
# Target sequence (P11308 whole entry, looked up, the tested form may be a part): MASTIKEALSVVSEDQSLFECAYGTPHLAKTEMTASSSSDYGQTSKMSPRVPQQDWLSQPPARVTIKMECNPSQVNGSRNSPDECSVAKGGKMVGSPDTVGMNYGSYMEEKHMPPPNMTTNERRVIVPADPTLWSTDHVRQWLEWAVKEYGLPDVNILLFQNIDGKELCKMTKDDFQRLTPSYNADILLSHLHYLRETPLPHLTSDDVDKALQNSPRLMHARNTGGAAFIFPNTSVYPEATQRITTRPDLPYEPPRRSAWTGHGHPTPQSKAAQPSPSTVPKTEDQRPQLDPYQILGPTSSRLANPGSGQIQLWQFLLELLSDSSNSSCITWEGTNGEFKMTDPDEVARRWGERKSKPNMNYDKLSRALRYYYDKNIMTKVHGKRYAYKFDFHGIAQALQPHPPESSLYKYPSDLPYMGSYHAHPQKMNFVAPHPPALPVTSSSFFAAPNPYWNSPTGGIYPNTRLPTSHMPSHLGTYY
#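 His-tagged ERG Ets domain (1 uM in the protein solution; 300mM KCl, 50mM Tris-HCl, 1mM EDTA, 1mM DTT, pH 7.5) received compound, then a probe mix of 5 nM fluorescein-DNA and 100nM Texas-615-DNA. Fluorescence polarization was read for both dyes.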
# Active calls of the source: *; ? = inconclusive; · = not tested or not shown; [ ] = remark or other dose. Potency means the concentration at half of the fitted maximal effect.
SMILES,TR SRC2 fluor cs,TRb SRC2 PPI,ERG Ets-DNA blk
COc1cc(N=Nc2ccc(C)cc2S(N)(=O)=O)c(C)cc1N,·,·,2%
CC/C=C\CCOC(=O)c1ccccc1O,-2%[201 µM],-3%[201 µM],·
CCCCC(CC)COC(=O)CS (stereo not given),0%[201 µM],6%[201 µM],·
CCn1c(=O)c(=O)[nH]c2cc(C(=O)NC3CCCc4ccccc43)ccc21 (stereo not given),40µM*[fluorescent],11%,3%
COc1ccc(C2=C(C)C(N3CCC(C(=O)Nc4ccccc4F)CC3)=NS2(=O)=O)cc1,-5%,1%,-2%
CCN(C(=O)c1cc2c(s1)-c1c(C)cccc1OC2)c1cc(C)ccc1C,?,0%,-3%
CCc1c(C)nc2c(OC)cccc2c1SCCC(=O)O,0.79µM*[quencher],-24%[53 µM],-6%
CCCCc1c(C)nc2c(OC)cccc2c1SCCC(=O)O,-7%,-4%,1%
CN(Cc1ccccc1)c1nnc(NC(=O)Nc2cccc(Br)c2)s1,-2%,-5%,0%
O=C(COc1ccccc1Cl)OCc1cc(=O)n2nc(C3CCCCC3)sc2n1,-3%,1%,13%
CCC(O)c1cc2c(cc1NC(=O)c1ccccc1F)OCCO2 (stereo not given),-3%,1%,6%
CC[C@@]1(c2ccccc2)NC(=O)NC1=O,-2%,0%,·
CCCCOCC(C)OCC(C)O (stereo not given),-4%[201 µM],5%[201 µM],·
CN(C)CCC(=O)c1ccc(F)cc1,-6%,-2%,11%
Cc1ccc(C)c(Cn2c(=O)n(Cc3ccco3)c(=O)c3oc4ccccc4c32)c1,-3%,0%,-1%
CCOc1ccccc1NC(=O)Cc1coc2ccc(C)cc12,-7%,-2%,7%
O=C(Cn1ncc2c([nH]c3ccccc32)c1=O)Nc1cccc(C(F)(F)F)c1,3%,7%,-5%
CCCCCCC(O)CCCCCCCCCCC(=O)OC (stereo not given),2%[201 µM],0%[201 µM],·
CCCCN(C)C(=O)CS(=O)(=O)Cc1nc(-c2cccc(OC)c2)oc1C,2%,1%,20µM*
Cc1ccc(NS(=O)(=O)c2ccc3[nH]c4c(c3c2)CCCC4)cc1N(C)C,?,-2%,-3%
Cn1cc(S(=O)(=O)c2cccc(Cl)c2)c(=O)c2cc(F)c(N3CCN(c4ccccc4)CC3)cc21,158µM*[quencher],-30%,2%
COC(=O)c1cc(NC(=O)CCc2c(C)nc3c(c(C)nn3C(C)(C)C)c2C)cc(C(=O)OC)c1,-6%,2%,1%
CN(C)c1ccc(/C=C/c2ccc3c4ccccc4ccc3[n+]2-c2ccccc2)cc1,13µM*[fluorescent],?,150%
COc1cc(CNc2ccc(O)cc2)cc(Br)c1OCc1ccccc1F,-3%,2%,-28%
COc1cccc(NC(=O)C(=O)NCC(c2cccnc2)N2CCN(c3ccccc3)CC2)c1 (stereo not given),100µM*[quencher],-17%,3%
SMILES,TR SRC2 fluor cs,TRb SRC2 PPI,ERG Ets-DNA blk
Cc1cc2oc3ccc(NCCCn4ccnc4)cc3c(=O)c2cc1C,·,·,18µM*
CN1/C(=C\C=O)C(C)(C)c2ccccc21,-4%,4%,28%
CC1Cc2cc(S(=O)(=O)NCc3ccc(N(C)C)cc3)ccc2N1C(=O)C1CCC1 (stereo not given),22µM*[quencher],-11%,4%
CCOc1ccccc1CNc1ncnc2onc(-c3ccc(F)cc3)c12,-3%,0%,0%
CNc1nc(-c2c[nH]c3ccccc23)cs1,?,-7%,6%
Cc1ccccc1-n1nc(CO)c(C(=O)NCCc2ccccc2)n1,1%,-4%,1%
N#C/C(=C\Nc1ccc2cn[nH]c2c1)c1nc(-c2ccc(Cl)cc2)cs1,?,71µM*,10%
Cc1ccc(CNC(=O)Cc2coc3cc(C)cc(C)c23)cc1,4.5µM*[quencher],?,6%
COc1ccc(CCNCc2ccc3c(c2)n(C)c(=O)n3C)cc1OC,89µM*[quencher],-22%,1%
COc1ccc(NC(=O)Cn2cnc3c(nc4n3CCCCC4)c2=O)cc1Cl,?,8%,?
COc1cc(OC)cc(C(=O)NCc2ccc3c(c2)cc(C)n3C)c1,?,-28%,-28%
COc1cc2ccccc2cc1C(=O)Nc1ccc2oc(-c3cccc(C)c3)nc2c1,3.2µM*[quencher],?,6%
CC(C)C[C@H](NC(=O)[C@H](Cc1c[nH]c2ccccc12)NC(=O)[C@H](CCCCN)NC(=O)CNC(=O)[C@H](CC(C)C)NC(=O)[C@H](CO)NC(=O)[C@@H](N)Cc1cnc[nH]1)C(=O)NCC(=O)N[C@@H](Cc1cnc[nH]1)C(=O)N1CCC[C@H]1C(=O)N[C@@H](CC(=O)O)C(=O)N[C@@H](CCCCN)C(=O)N[C@@H](Cc1ccccc1)C(=O)O,-1%,9%,·
CC(=O)c1c(C)oc2c(Br)cc(NS(=O)(=O)c3ccc(Br)cc3)cc12,-3%,-6%,3%
O=C(Cl)c1cccc(C(=O)Cl)c1,-3%[201 µM],-5%[201 µM],·
CCc1ccc(NC(=O)CSc2nc3c(sc4ccccc43)c(=O)n2CCCOC)cc1,-11%,3%,-7%
Oc1cc(O)c2c(c1)O[C@H](c1ccc(O)c(O)c1)[C@@H](O)C2,-3%,-1%,3%
O=C1NN(c2ccccc2)C(=O)/C1=C/c1ccc(-c2ccc(C(=O)O)cc2)o1,·,·,-2%
C=CCc1ccccc1OCCSc1nc(-c2ccccc2F)nc2cc(=O)[nH]n12,-1%,-6%,-5%
CC1(C)Cc2c(c(-c3ccccc3)[nH]c(=O)c2C#N)CS1,-6%,-4%,-7%
COc1ccccc1C(=O)Nc1c(C(=O)c2ccccc2)oc2ccccc12,0.056µM*[quencher],-12%,-8%
CCOc1cccc2sc(N(Cc3cccnc3)C(=O)c3ccc(C#N)cc3)nc12,2%,7%,0%
COc1cc(-c2ccc(N=Nc3ccc4c(S(=O)(=O)O)cc(S(=O)(=O)O)c(N)c4c3O)c(OC)c2)ccc1N=Nc1ccc2c(S(=O)(=O)O)cc(S(=O)(=O)O)c(N)c2c1O,16µM*[fluorescent],25µM*,·
NC(=O)c1ccc(SCC(=O)OCC(=O)N2CCN(C(=O)c3ccco3)CC2)c([N+](=O)[O-])c1,·,·,1%
COc1cc(/C=N/NC(=O)COc2ccccc2[N+](=O)[O-])ccc1OC(=O)c1ccco1,-4%,-4%,-17%
SMILES,TR SRC2 fluor cs,TRb SRC2 PPI,ERG Ets-DNA blk
COc1cccc(N2CCN(C(=O)Cn3c(-c4cccs4)cc4ccccc43)CC2)c1,40µM*[quencher],?,3%
NC(=O)CN1C(=O)C2(SCC(=O)N2c2cccc(F)c2)c2ccccc21 (stereo not given),-3%,0%,-2%
O=C(NCC(c1ccco1)N1CCc2ccccc2C1)C(=O)Nc1ccc(F)cc1F (stereo not given),·,·,-17%
COCC(=O)NCc1ccc2c(c1)cc(C)n2C,2%,-5%,?
NC(=O)c1sc2nc3c(c(-c4ccco4)c2c1N)CCCC3,-4%,7%,-3%
O=C(NC1CCCCCC1)c1ccc2c(c1)sc1nc(-c3ccc(F)cc3)cn12,1µM*[quencher],-12%,-2%
CCN(c1ccccc1)S(=O)(=O)c1ccc(NC(=O)c2nc(S(C)(=O)=O)ncc2Cl)cc1,1.8µM*[quencher],-9%,-1%
O=C(COc1ccccc1[N+](=O)[O-])N/N=C/c1ccc(OC(=O)c2ccco2)cc1,282µM*[quencher],-11%,10%
